From PubChem
Only some compounds are listed: those with a hit (about 8.8% of all), similar ones and a draw of the others.
HttQ103 aggreg: reduces HttQ103-GFP aggregates in PC12 cells. PC12 HttQ103-GFP aggregates, Acumen cytometry, 40 h. Potency, µM (highest dose often 46.1 µM), inactives show top-dose activity change, negative = inhibition, most hits filed as inhibitors. 220,000 compounds, 1.1% hits. AID 1688; further: on the % scale 0 is the no-effect control and ±100 the full control effect; nearly all actives have a fitted effect of over 60% in size
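Steps: seed 1500 PC12 HTTQ103-GFP cells/well; add tebufenozide, 100 nM final; add compound titration; add ATPLite reagent; quantify GFP aggregates by laser scanning cytometry.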
HTT ATP protect: protects HTT-Q103 PC12 cells, measured by ATP; 230,000 compounds, 0.14% hits; PC12 HTT-Q103 induced, cytoprotection, ATP luminescence, 40 h; AID 1471; Potency, µM (doses to about 56.4 µM), for the others: cytoprotection (ATP increase), actives largely listed as activators; further: % of control where 0% means no effect; nearly all actives have a fitted effect of over 45% in size
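Stable PC12 Q103-GFP cells in serum-supplemented, phenol red-free DMEM; induction by tebufenozide at 100 nM final; compound dose series; cell viability quantified luminescently from ATP.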
HPGD block: blocks human HPGD enzyme activity | P15428 | purified HPGD, NADH fluorescence kinetic, PGE2 substrate | Potency, µM, without a hit: at the highest dose activity change, negative = inhibition, hits mostly inhibitors | 150,000 compounds, 4.3% hits | AID 894; active means well fitted inhibition curve with a large enough effect, not every such curve was filed as active; inconclusive means small, poorly fitted or top-dose-only effect, or another doubt; inactive means no such curve, though single readings can be large or run the other way; further: on the % scale 0 is the no-effect control and ±100 the full control effect
Target sequence (P15428 whole entry, looked up): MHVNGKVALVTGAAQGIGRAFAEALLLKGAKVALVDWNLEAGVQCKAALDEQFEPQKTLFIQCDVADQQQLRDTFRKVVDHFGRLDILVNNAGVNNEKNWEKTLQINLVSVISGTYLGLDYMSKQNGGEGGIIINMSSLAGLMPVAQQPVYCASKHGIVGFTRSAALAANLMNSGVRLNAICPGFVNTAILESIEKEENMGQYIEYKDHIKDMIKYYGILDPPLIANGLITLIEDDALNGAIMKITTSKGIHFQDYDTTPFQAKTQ
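20 nM HPGD preincubated 15 min at room temperature with compound in 50 mM Tris-HCl pH 8, 0.01% Tween 20. Started with 1 mM NAD+ and 30 uM prostaglandin E2; NADH fluorescence (360/450 nm) read 5 times over 30-s intervals, last minus first.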
Lamin A splicing: modulators of lamin A splicing | HeLa LMNA splicing GFP/RFP minigene ratio, 48 h | Potency, µM (doses to about 46.1 µM), for inactives: top-dose ratio change, negative = inhibition, hits mostly inhibitors | 200,000 compounds, 0.01% hits; active means well fitted inhibition curve with a large enough effect in the signal ratio, with a control signal flat, not every such curve was filed as active; inconclusive means small, poorly fitted or top-dose-only effect, or effect the other way, or a change in a side signal; the % refers to the signal ratio; further: on the % scale 0 is the no-effect control and ±100 the full control effect
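S3 HeLa cells stably expressing lamin A-EGFP splicing minigene plus DsRed2, 600 cells/well, 48 h compound exposure at 37C. Laser-scanning cytometry; analysed as GFP (500-530 nm)/RFP (575-640 nm) total intensity ratio; 0.5% DMSO vehicle.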
ALDH1A1 inh: ALDH1A1 (human) enzyme inhibition; Purified ALDH1A1, NADH fluorescence, propionaldehyde substrate; P00352; Potency, µM (titrated, usually from 75.3 µM), for inactives: top-dose activity, negative = inhibition, actives largely listed as inhibitors; 220,000 compounds, 7.3% hits; active means well fitted inhibition curve with a large enough effect, not every such curve was filed as active; inconclusive means small, poorly fitted or top-dose-only effect, or another doubt; inactive means no such curve, though single readings can be large or run the other way;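 further: plate controls were no enzyme wells and a reference inhibitor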
An asterisk follows results filed as active; [ ] = another dose, or the depositor's remark. Unless noted, the call rests on the fitted dose curve; in most records, active means well fitted curve in the direction sought with a large enough effect; inconclusive means small, poorly fitted or top-dose-only effect, or another doubt; inactive means no such curve, though single readings can be large; an effect the other way counts as inactive or inconclusive. Potency means the concentration at half of the fitted maximal effect.

`O=C(/C=C/c1ccc(O)c(O)c1)O[C@@H]1C[C@@](O)(C(=O)O)C[C@H](O)[C@@H]1O` gave HTT ATP protect -14%[1.9 µM], HPGD block -14% and ALDH1A1 inh inconclusive.
`Fc1ccc(N2CCN(c3nc(-c4ccco4)cc(C(F)(F)F)n3)CC2)cc1` gave HttQ103 aggreg -23%, HTT ATP protect -8%, HPGD block -17%, Lamin A splicing -13% and ALDH1A1 inh 5%.
Screening Cc1ccc(C(=O)/C=C/NCc2ccc(F)cc2)cc1 returned HttQ103 aggreg 14%, HTT ATP protect 19%[10 µM], HPGD block -24%, Lamin A splicing -8% and ALDH1A1 inh 14µM*.
`CC(C)(C)C1CCc2c(sc(NC(=O)CSc3ncn[nH]3)c2C#N)C1` (stereo unspecified) gave HttQ103 aggreg inconclusive, HTT ATP protect -13%[10 µM], HPGD block 14µM*, Lamin A splicing inconclusive and ALDH1A1 inh 8.9µM*.
Screening Cc1nc(SCC(O)CCl)c([N+](=O)[O-])[nH]1 (stereo unspecified) returned HttQ103 aggreg 3%, HTT ATP protect 11%[10 µM], HPGD block -5%, Lamin A splicing -2% and ALDH1A1 inh 14µM*.
For CC1(C)CC(C(CCN(Cc2ccccc2)C(=O)c2ccco2)c2ccc(F)cc2)CCO1 (stereo unspecified) the results were HttQ103 aggreg inconclusive, HTT ATP protect 0%[10 µM], HPGD block -7%, Lamin A splicing inconclusive and ALDH1A1 inh inconclusive.
COc1ccc(-c2c(C(C)=O)c(C)nc3sc4c(=O)[nH]nnc4c23)cc1 was read as HttQ103 aggreg 6%, HTT ATP protect 23%[10 µM], HPGD block 18µM*, Lamin A splicing 16% and ALDH1A1 inh inconclusive.
For CCN1C(=O)/C(=C\c2nc3ccccc3c(=O)n2CC)c2ccccc21 the results were HttQ103 aggreg 23%, HTT ATP protect 23%[10 µM], Lamin A splicing inconclusive and ALDH1A1 inh 14µM*.
Cc1ccc(C(=O)Cn2c(C(=O)/C=C/c3ccccc3)nc3ccccc32)cc1 was read as HttQ103 aggreg 11µM*, HTT ATP protect -57%, HPGD block -22%, Lamin A splicing inconclusive and ALDH1A1 inh inconclusive.
`CCCNC(=O)CN(c1cccc(F)c1)S(C)(=O)=O` gave HttQ103 aggreg -6%, HPGD block -2%, Lamin A splicing 0% and ALDH1A1 inh 4%.
Screening Cc1ccc(C(=O)CNc2ccc(Cl)cc2)cc1 returned HttQ103 aggreg 10%, HTT ATP protect -30% and ALDH1A1 inh 10µM*.
For Cc1cc(C)c(/C=C/c2onc(C)c2S(=O)(=O)N2CCC(C(=O)NCc3ccco3)CC2)c(C)c1 the results were Lamin A splicing -2%[46 µM].
For Cc1ccccc1Nc1nc(N)nc(CSc2nnnn2-c2ccccc2)n1 the results were HttQ103 aggreg -11%, HTT ATP protect -16%[10 µM], HPGD block -14%, Lamin A splicing 2% and ALDH1A1 inh 13µM*.
Screening CCOc1ccc(N2CC(NC(=O)c3ccc(S(=O)(=O)N4CCCC4)cc3)CC2=O)cc1 (stereo unspecified) returned Lamin A splicing 9%[46 µM].
For Cc1ccc(CN(CC(=O)N/N=C/c2ccccc2[N+](=O)[O-])S(=O)(=O)c2ccc(C)cc2)cc1 the results were HttQ103 aggreg -18%, HTT ATP protect -3%, HPGD block -18%, Lamin A splicing -10% and ALDH1A1 inh inconclusive.
For Cc1cccc(OCC(=O)NCC2(N3CCN(C)CC3)CCCCC2)c1 the results were Lamin A splicing 23%[46 µM].
`CCN(CC)C(=O)c1sc2nc(-c3ccc(OC)cc3)cn2c1C` gave HttQ103 aggreg 3%, HTT ATP protect -31%, HPGD block 14µM*, Lamin A splicing 2% and ALDH1A1 inh -14%.
`Cc1cc2occ(CC(=O)NC3CCCc4ccccc43)c2cc1C` (stereo unspecified) gave HttQ103 aggreg 17%, HTT ATP protect 4%[10 µM], HPGD block -9%, Lamin A splicing -19% and ALDH1A1 inh 2.2µM*.
Screening O=C(c1nc2ccccn2c1CN1CCC(Cc2ccccc2)CC1)N1CCCC1 returned HttQ103 aggreg -18%, HTT ATP protect -31% and ALDH1A1 inh 11µM*.
For O=C(c1ccc(NS(=O)(=O)c2cccc3cccnc23)cc1)N1CCCCC1 the results were HttQ103 aggreg -15%, HTT ATP protect -19%, Lamin A splicing -3%[46 µM] and ALDH1A1 inh inconclusive.
Cc1nn(C(C)c2n[nH]c(=S)n2-c2cccc(Cl)c2)c(C)c1[N+](=O)[O-] (stereo unspecified) was read as HttQ103 aggreg -8%, HTT ATP protect -3%[10 µM], HPGD block 22µM*, Lamin A splicing 2% and ALDH1A1 inh 5%.
Screening COc1ccc(-n2c(=S)[nH]c3cc(C(=O)NCc4ccco4)ccc3c2=O)cc1OC returned HttQ103 aggreg 8%, HTT ATP protect -21%, HPGD block -13%, Lamin A splicing 11% and ALDH1A1 inh 0.11µM*.
For COCCn1cnnc1SCC(=O)Nc1cccc(S(=O)(=O)N(C)c2ccccc2)c1 the results were HttQ103 aggreg 17%, HTT ATP protect 19% and ALDH1A1 inh 5.6µM*.
`CC1=CC(C)(C)Nc2ccc(OS(=O)(=O)c3ccc(C)cc3)cc21` gave HttQ103 aggreg inconclusive, HTT ATP protect -27%, HPGD block inconclusive, Lamin A splicing inconclusive and ALDH1A1 inh 1.1µM*.
O=C(COc1ccccc1)NC(=S)Nc1ccc2c3c(cccc13)CC2 was read as HttQ103 aggreg 2%, HTT ATP protect 9%, HPGD block -7%, Lamin A splicing 1% and ALDH1A1 inh inconclusive.
Screening Cc1ccccc1-n1nnnc1SCC(N)=O returned HttQ103 aggreg 20%, HTT ATP protect -11%, HPGD block -16%, Lamin A splicing 3% and ALDH1A1 inh inconclusive.
Screening COCC(=O)N(Cc1cc2cc(OC)ccc2[nH]c1=O)c1ccccc1 returned HttQ103 aggreg 13%, HTT ATP protect 0%[10 µM], HPGD block inconclusive, Lamin A splicing -13% and ALDH1A1 inh inconclusive.
`Cc1cc(C)cc(NS(=O)(=O)c2ccc3c(c2)c(=O)n(C)c(=O)n3C)c1` gave HttQ103 aggreg 8.9µM*, HTT ATP protect 4%, HPGD block 2%, Lamin A splicing inconclusive and ALDH1A1 inh 6%.
CC(C)Cn1c(N)c(C(=O)CSc2ccc3c(c2)OCCO3)c(=O)n(C)c1=O was read as HttQ103 aggreg 2µM*, HTT ATP protect -26%, HPGD block -7%, Lamin A splicing inconclusive and ALDH1A1 inh 0%.
For c1ccc(COn2c(-c3ccccc3)nc3c2CCc2nonc2-3)cc1 the results were HttQ103 aggreg 15%, HTT ATP protect -17%, Lamin A splicing inconclusive and ALDH1A1 inh 8.9µM*.
Screening C(=N\n1c2ccccc2c2ccccc21)/c1ccccc1 returned HttQ103 aggreg -9%, HTT ATP protect 23%[10 µM], HPGD block -19%, Lamin A splicing -8% and ALDH1A1 inh 1%.
